Assay [1] deals with TRPC4 beta (transient receptor potential cation channel C4), mouse. As to the kind of experiment: activators of mouse TRPC4 channel, confirmation, cell-based, Fluo4 calcium, HEK293 TRPC4beta/mu-opioid, duplicates, 10 µM (AID 2426;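 active = fluorescence ratio normalized to control raised more than 50% in primary screen plus both repeat runs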). The following applies: Fluo4 calcium fluorescence, at 10 µM; stronger effect = higher value.
The test system of assay [2] is transient receptor potential cation channel C4 beta (TRPC4), mouse. As to the kind of experiment: activators of mouse TRPC4 channel, confirmation, cell-based, second round, Fluo4, HEK293 TRPC4beta/mu-opioid, 1 µM (AID 2461;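 active = primary screen active and over 50% activation in each of two duplicate runs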). Particulars: Fluo4 calcium fluorescence, at 1 µM; stronger effect = higher value.
Assay [3] concerns TRPC4 (transient receptor potential cation channel C4 beta), mouse. Put plainly: positive allosteric modulators of mouse TRPC4, confirmation, cell-based, second round, Fluo-4, HEK293 TRPC4beta/mu-opioid, 1 µM (AID 2554;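 active = primary screen hit whose fluorescence ratio, in both repeats, exceeds the weak agonist control mean by 3 SD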). The following applies: DAMGO EC20, Fluo-4 calcium flux, at 1 µM; stronger effect = higher value. In general terms: A change in cytosolic calcium serves as a functional read-out for many receptors and channels.

Assay [4] has as its system TRPC4 beta (transient receptor potential cation channel C4), mouse. Put plainly: positive allosteric modulators of mouse TRPC4, confirmation, cell-based, Fluo-4, HEK293 TRPC4beta/mu-opioid (AID 2555;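 active = primary screen hit whose calcium fluorescence ratio, in both repeats, exceeds the weak agonist control mean by 3 SD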). The following applies: DAMGO EC20, Fluo-4 calcium flux, at 10 µM; stronger effect = higher value.
For assay [5], the target named is Short transient receptor potential channel 4 (Mus musculus) (UniProt Q9QUQ5). Put plainly: inhibitors of mouse TRPC4 channel, confirmation, cell-based, Fluo4, HEK293 TRPC4beta/mu-opioid (AID 2636;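 active = calcium signal cut by more than 3 SD below the full-agonist control yet still positive, in both repeats and the earlier primary screen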). The following applies: DAMGO, Fluo4 calcium flux, at 10 µM; stronger effect = higher value.
Sequence of Short transient receptor potential channel 4 (Mus musculus) (Q9QUQ5 whole entry, looked up): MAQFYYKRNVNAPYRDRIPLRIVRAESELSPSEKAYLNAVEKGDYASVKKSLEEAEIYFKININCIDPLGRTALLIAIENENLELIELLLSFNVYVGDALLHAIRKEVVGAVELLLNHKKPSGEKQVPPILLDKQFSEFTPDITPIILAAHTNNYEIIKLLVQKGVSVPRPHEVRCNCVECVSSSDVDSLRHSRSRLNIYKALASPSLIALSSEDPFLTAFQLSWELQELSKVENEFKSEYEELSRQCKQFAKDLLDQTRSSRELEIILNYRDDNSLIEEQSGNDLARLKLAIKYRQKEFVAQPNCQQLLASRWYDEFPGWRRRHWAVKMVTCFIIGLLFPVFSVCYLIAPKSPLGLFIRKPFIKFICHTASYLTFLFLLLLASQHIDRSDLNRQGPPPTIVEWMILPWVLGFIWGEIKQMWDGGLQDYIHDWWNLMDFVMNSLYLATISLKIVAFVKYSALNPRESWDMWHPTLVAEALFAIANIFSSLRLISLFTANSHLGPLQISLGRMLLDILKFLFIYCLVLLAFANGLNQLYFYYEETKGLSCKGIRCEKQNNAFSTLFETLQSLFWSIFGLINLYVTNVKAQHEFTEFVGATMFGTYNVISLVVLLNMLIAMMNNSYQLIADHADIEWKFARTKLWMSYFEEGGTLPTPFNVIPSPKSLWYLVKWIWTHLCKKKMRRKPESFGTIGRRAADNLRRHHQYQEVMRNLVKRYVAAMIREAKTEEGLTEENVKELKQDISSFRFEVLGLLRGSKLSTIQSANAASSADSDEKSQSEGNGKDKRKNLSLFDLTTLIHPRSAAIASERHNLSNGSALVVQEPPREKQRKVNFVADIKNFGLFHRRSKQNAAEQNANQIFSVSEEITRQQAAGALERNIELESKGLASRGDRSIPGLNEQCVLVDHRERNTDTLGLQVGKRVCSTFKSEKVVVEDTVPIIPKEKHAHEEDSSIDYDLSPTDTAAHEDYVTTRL
For assay [6] the target is unchanged. As to the kind of experiment: inhibitors of mouse TRPC4 channel, confirmation, cell-based, second round, Fluo4, HEK293 TRPC4beta/mu-opioid, 1 µM (AID 2637;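 active = calcium signal ratio cut to more than 3 SD under the fully stimulated control mean yet still positive, in both repeats and the primary screen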;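 as to inhibition: percent of integrated ratio relative to wells lacking test compound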). The following applies: Fluo4 calcium flux, DAMGO, at 1 µM; stronger effect = higher value.
The target is the same in assay [7]. Put plainly: mouse TRPC4 channel activators, dose response, cell-based, HEK293 TRPC4/mu-opioid, Fluo-4 calcium (AID 434937;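 active = primary screen activator hit with a dose response curve and TRPC4 channel activation at any tested dose; inactive = no activation, no dose response, or not a primary hit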).
The target is the same in assay [8]. As to the kind of experiment: TRPC4 positive allosteric modulators, dose response, cell-based, HEK293 TRPC4/mu-opioid, Fluo-4 calcium, EC20 DAMGO (AID 434941;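 active = earlier screen potentiator hit that boosts the TRPC4 ion channel at some dose, with a dose response; inactive = no potentiation, no dose response, or not a prior hit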;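 also: calcium entry triggered by an EC20 dose of DAMGO at the co-expressed mu-opioid receptor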).
For assay [9], the target named is Short transient receptor potential channel 6 (Mus musculus) (UniProt Q61143). Put plainly: inhibition of mouse TRPC6 channel, confirmation, selectivity assay for TRPC4 inhibitor project, cell-based, HEK293, membrane potential dye, duplicate (AID 434948;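 active = active in primary screen and both duplicates, each dropping signal beyond three positive-control SD with fluorescence still positive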). Particulars: HEK293 TRPC6, membrane potential dye fluorescence, at 10 µM, stimulated with maximal-effect acetylcholine; stronger effect = higher value.
Sequence of Short transient receptor potential channel 6 (Mus musculus) (Q61143 whole entry, looked up): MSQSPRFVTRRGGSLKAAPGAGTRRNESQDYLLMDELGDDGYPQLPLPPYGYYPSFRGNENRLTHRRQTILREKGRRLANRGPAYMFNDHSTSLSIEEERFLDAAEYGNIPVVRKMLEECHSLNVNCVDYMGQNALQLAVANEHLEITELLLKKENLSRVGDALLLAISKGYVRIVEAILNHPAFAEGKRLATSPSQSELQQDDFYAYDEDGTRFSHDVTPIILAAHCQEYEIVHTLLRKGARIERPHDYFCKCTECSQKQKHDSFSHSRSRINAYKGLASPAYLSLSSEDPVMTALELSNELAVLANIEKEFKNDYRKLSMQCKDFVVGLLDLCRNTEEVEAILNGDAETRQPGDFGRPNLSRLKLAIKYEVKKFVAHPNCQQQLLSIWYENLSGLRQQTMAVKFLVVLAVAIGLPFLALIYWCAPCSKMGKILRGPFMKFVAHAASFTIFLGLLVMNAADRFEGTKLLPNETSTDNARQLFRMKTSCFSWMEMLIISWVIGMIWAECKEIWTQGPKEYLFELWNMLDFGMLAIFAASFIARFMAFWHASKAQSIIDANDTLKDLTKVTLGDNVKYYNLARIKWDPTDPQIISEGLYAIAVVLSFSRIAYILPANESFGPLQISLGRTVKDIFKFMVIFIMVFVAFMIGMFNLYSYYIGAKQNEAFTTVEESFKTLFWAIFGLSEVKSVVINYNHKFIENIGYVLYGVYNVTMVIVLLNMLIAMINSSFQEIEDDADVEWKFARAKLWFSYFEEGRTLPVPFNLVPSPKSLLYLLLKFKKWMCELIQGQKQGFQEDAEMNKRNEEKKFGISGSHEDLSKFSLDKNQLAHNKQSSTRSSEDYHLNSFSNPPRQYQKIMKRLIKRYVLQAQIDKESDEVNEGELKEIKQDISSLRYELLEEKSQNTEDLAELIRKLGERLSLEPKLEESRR

Assay [10] has the same target. As to the kind of experiment: activation of mouse TRPC6 channel, confirmation, selectivity assay for TRPC4 activator project, cell-based, HEK293, membrane potential dye, duplicate (AID 434950). The following applies: HEK293 TRPC6, membrane potential fluorescence, at 10 µM; stronger effect = higher value.
For assay [11] the target is unchanged. Put plainly: TRPC6 potentiation by TRPC4 potentiator hits, confirmation, selectivity assay for TRPC4 potentiator project, HEK293 cells, membrane potential dye, duplicate (AID 434952;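 active = compound raising the membrane signal above positive-control mean plus 3 SD in both repeats, and a primary screen hit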). The following applies: HEK293 TRPC6, membrane potential dye fluorescence, at 10 µM, maximal acetylcholine added after compound; stronger effect = higher value.
Assay [12] deals with Short transient receptor potential channel 4 (Mus musculus) (UniProt Q9QUQ5). Put plainly: calcium flux activators in TRPC4/5HT1a cells, counter-screen for TRPC4 activator project, cell-based, second counter screen, HEK293 TRPC4/5HT1a, Fluo-4 (AID 434977;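 active = calcium signal rise above buffer-control mean plus 5 SD in both duplicates, and also a hit in the primary screen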). Particulars: Fluo-4 calcium flux, at 10 µM; stronger effect = higher value.
The nature of assay [13]: calcium flux inhibitors in TRPC4/5HT1a cells, confirmation, counter-screen for TRPC4 inhibitor project, cell-based, second counter screen, HEK293 TRPC4/5HT1a, Fluo-4 (AID 434978;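 active = primary screen active whose calcium signal fell more than 3 SD beyond the full-serotonin control mean in both duplicate plates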;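 as to Outcome: serotonin given first at submaximal then at maximal dose after compound preincubation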). The following applies: Fluo-4 calcium flux, at 10 µM, serotonin added to trigger calcium flux; stronger effect = higher value.
Assay [14] has as its system TRPC4 (mouse), co-expressed with 5HT1a in HEK293. Put plainly: calcium flux potentiators in TRPC4/5HT1a cells, confirmation, counter-screen for TRPC4 potentiator project, cell-based, second counter screen, HEK293 TRPC4/5HT1a, Fluo-4 (AID 434979;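 active = signal rise over 3 SD above mean of control wells given weak agonist, in both repeats and first screen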). Particulars: Fluo-4 calcium flux, at 10 µM, serotonin added at its EC20 dose; stronger effect = higher value.
Assay [15] can be described thus: calcium flux activation in mu-opioid HEK293 cells, confirmation, counter-screen for TRPC4 activator project, cell-based, HEK293 mu-opioid receptor line (AID 449723;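 active = hit in primary screen, with calcium signal over 5 SD above buffer well mean in both duplicates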;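 also: counter screen cells carry the mu-opioid receptor alone and lack TRPC4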). The following applies: Fluo-4 calcium fluorescence, at 10 µM; stronger effect = higher value.
Assay [16] is described as follows: calcium flux enhancement in mu-opioid HEK293 cells, confirmation, counter-screen for TRPC4 allosteric potentiator project, cell-based, HEK293 mu-opioid receptor line (AID 449724;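 active = calcium signal rise more than 3 SD above the low-dose agonist control mean, in both duplicate plates and the primary screen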;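 also: HEK293 cells carrying mu-opioid receptor only with no TRPC4 channel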). Particulars: Fluo-4 calcium flux, at 10 µM, compound added before EC20 DAMGO stimulus; stronger effect = higher value.

Outcome and inhibition data for 14 compounds are collected here from PubChem BioAssay.

Each structure is given as a SMILES string. For some assays here: Results with a measured potency or affinity are listed apart. Active and inactive are the calls of the source.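 The calls were made as follows, unless noted: active = membrane potential signal rise above negative control mean plus 3 SD in both duplicates, also active in the earlier TRPC4 screen; inactive = the rest.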

The inhibition is the change of the read-out against control, counted positive when it falls. Turning to `COc1ccc(NC(=O)c2c[nH]n3c(=O)cc(C4CCN(C(=O)OC(C)(C)C)CC4)nc23)cc1Cl`, the outcome in assay [1], in assay [2], in [3], in assay [4], in [7] and in [8] was inactive. In addition, the compound was called inactive in assay [9], in assay [10], in [11], in assay [12], in assay [14] and in assay [15]. Moreover, the result in [16] was inactive. Besides, the inhibition was 86% (active) in assay [5], 41% (active) in [6] and 40.1% (active) in assay [13].
`Cc1cccc(N(C(=O)c2snc(C(N)=O)c2N)C(C(=O)NCC2CCCO2)c2ccc3ncccc3c2)c1` (centres undefined): the outcome in assay [1], in assay [2], in assay [3], in [4], in assay [6] and in assay [7] was inactive. Further, the result in assay [8], in assay [9], in [10], in [11], in [12] and in assay [13] was inactive. For the same compound, the outcome in [14], in assay [15] and in [16] was inactive. Further, in [5], the inhibition was 85% (active).
Turning to `Cc1ccc(-c2c[n+](Cc3cccc(Cl)c3)c3n2CCC3)cc1`, the result in assay [1], in assay [2], in assay [3], in [4], in assay [7] and in assay [8] was inactive. Further, the compound was classed as inactive in assay [9], in assay [10], in assay [11], in assay [12], in assay [14] and in assay [15]. For the same compound, the result in assay [16] was inactive. Besides, the values for the inhibition in assay [5], in [6] and in assay [13] were 93% (active), 76% (active) and 14.8% (active), respectively.
As for `O=C(c1ccc2c(c1)OCO2)C1CCCN(Cc2cc(F)ccc2-n2cccn2)C1` (centres undefined), the result in assay [1], in assay [2], in [3], in [4], in [6] and in assay [7] was inactive. Moreover, the result in assay [8], in assay [9], in [10], in [11], in [12] and in [14] was inactive. Also, the result in assay [15] and in assay [16] was inactive. For the same compound, the inhibition was 87% (active) in [5] and 32.9% (active) in assay [13].
Regarding `COc1ccc(OC)c(Nc2cc(C)nc3ccc(C)cc23)c1`, the outcome in assay [1], in [2], in [3], in assay [4], in [6] and in assay [7] was inactive. In addition, the outcome in [8], in [10], in assay [11], in assay [12], in [13] and in assay [14] was inactive. Further, the outcome in assay [15] and in assay [16] was inactive. Besides, the inhibition in assay [5] was 38% (active); in [9], 41% (active).
For the compound `Cc1ccc2nc(C)c3c(c2c1)N(c1ccc(F)cc1)CC3`, the outcome in assay [1], in assay [2], in [3], in assay [4], in [7] and in assay [8] was inactive. Besides, the compound was called inactive in assay [10], in [11], in assay [12], in assay [14], in assay [15] and in assay [16]. For the same compound, the inhibition in [5] is 90% (active); in assay [6], 71% (active); in assay [9] it was 25% (active); in assay [13] it was 33.8% (active).
In the case of `Cc1nn(C(=O)CNS(=O)(=O)c2ccccc2)c(C)c1Sc1ccc(Cl)cc1`, the outcome in assay [1], in assay [2], in [3], in [4], in assay [7] and in [8] was inactive. Besides, the compound was called inactive in [10], in assay [11], in assay [12], in [14], in [15] and in [16]. For the same compound, the inhibition was 89% (active) in assay [5], 62% (active) in assay [6], 52.5% (active) in [9] and 11.3% (active) in [13].
Consider `Cc1ccc2c(c1)N(C(=O)CCC(=O)Nc1ccccc1Br)CC(C)O2` (centres undefined), for which the result in assay [1], in assay [2], in [3], in assay [4], in assay [7] and in assay [8] was inactive. The result in assay [9], in [10], in assay [11], in [12], in assay [14] and in [15] was inactive. In addition, the result in [16] was inactive. Moreover, the inhibition in [5] is 90% (active); in assay [6], 46% (active); in assay [13], 31.8% (active).
Turning to `Clc1ccc(CN2C3=NCCN3c3ccccc32)cc1Cl`, the result in assay [1], in assay [2], in assay [3], in assay [4], in [5] and in [7] was inactive. Besides, the result in assay [8], in [9], in assay [10], in assay [11], in [12] and in assay [14] was inactive. The outcome in assay [15] and in assay [16] was inactive. Moreover, the inhibition was 65% (active) in [6] and 20.3% (active) in [13].
In the case of `c1csc(CNc2nc(-c3cccs3)nc3ccccc23)c1`, the result in assay [1], in [2], in [3], in assay [4], in assay [6] and in assay [7] was inactive. Further, the outcome in [8], in assay [9], in assay [10], in [11], in assay [12] and in [14] was inactive. The result in assay [15] and in [16] was inactive. For the same compound, the values for the inhibition in assay [5] and in [13] were 78% (active) and 29.7% (active), respectively.
On to `CCOc1ccccc1CN1CCC(n2nccc2NC(=O)CCc2ccccc2)CC1`, for which the result in [1], in [2], in assay [3], in assay [4], in assay [7] and in [8] was inactive. The outcome in assay [9], in [10], in assay [11], in assay [12], in assay [13] and in assay [14] was inactive. In addition, the result in assay [15] and in assay [16] was inactive. Besides, the inhibition in [5] was 97% (active); in assay [6], 69% (active).
On to `CCCCOc1ccc(CSCCN=C(N)N)cc1`, for which the result in assay [1], in [2], in assay [3], in [4], in [7] and in assay [8] was inactive. Also, the compound was called inactive in assay [9], in [10], in assay [11], in assay [12], in assay [14] and in assay [15]. The result in assay [16] was inactive. Further, the inhibition was 88% (active) in assay [5], 42% (active) in assay [6] and 40.1% (active) in assay [13].
For the compound `CCN(CC)CCn1c2ccccc2c2cnc(N)c(C#N)c21`, the result in [1], in assay [2], in [3], in assay [4], in assay [6] and in [7] was inactive. In addition, the outcome in assay [8], in assay [9], in assay [10], in assay [11], in assay [12] and in assay [14] was inactive. Also, the outcome in assay [15] and in assay [16] was inactive. Also, the inhibition in assay [5] was 82% (active); in assay [13], 32.9% (active).
As to `CCn1c2ccccc2c2cc(/C=N/NC(=O)c3cc(O)cc(O)c3)ccc21`, the outcome in assay [1], in [2], in assay [3], in assay [4], in assay [7] and in [8] was inactive. For the same compound, the result in [9], in [10], in assay [11], in assay [12], in assay [14] and in assay [15] was inactive. In addition, the result in [16] was inactive. For the same compound, the inhibition in assay [5] was 78% (active); in assay [6], 43% (active); in [13], 43% (active).
